The text below walks through data of PubChem BioAssay (EPA / NIEHS).

Inconclusive results are not listed. The source made the active and inactive calls. Rule for the calls, unless noted: active = hit-call score of the fitted dose curve at least 0.9, where 1 is the maximum; inactive = score below 0.9.

The target in assay [1] is Paired box protein Pax-6 (Homo sapiens) (UniProt P26367). The experiment in a line: ATG_Pax6_CIS: Attagene CIS-FACTORIAL HepG2 Assay for human Paired Box 6 (PAX6) (AID 2282956). Particulars: HepG2 CIS-FACTORIAL PAX6 reporter transcription, RNA readout; actives raise or lower the signal. The method in brief: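 Readout: reporter transcript fluorescence after RT-PCR and capillary electrophoresis. Cells: HepG2, transiently transfected with cis-regulated MRTUs. Exposure 24 h. Gain or loss of signal fitted bidirectionally relative to DMSO.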

A short description of assay [2]: ATG_PXRE_CIS: Attagene CIS-FACTORIAL HepG2 Assay for human Pregnane X Receptor Element (PXRE) (AID 2282957). Particulars: HepG2 Attagene CIS-FACTORIAL PXRE reporter, mRNA; actives raise or lower the signal. The method in brief: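 Using HepG2 transfected with multiple reporter transcription units, endogenous factor-driven transcription was scored as reporter mRNA after 24 h exposure.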

Assay [3] can be described thus: ATG_PPRE_CIS: Attagene CIS-FACTORIAL HepG2 Assay for human Peroxisome Proliferator-activated Response Element (PPRE) (AID 2282958). The conditions noted are these: HepG2 PPRE cis-element reporter, Attagene transcription factor profiling; actives raise or lower the signal. The method in brief:
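Multiplexed reporter transcription units under cis-regulatory promoters were transfected into HepG2 cells to capture endogenous factor activity. A 24 h incubation preceded RNA isolation and fluorescent RT-PCR fragment analysis.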

Assay [4] in a line: ATG_RORE_CIS: Attagene CIS-FACTORIAL HepG2 Assay for human RAR-related Orphan Receptor Element (RORE) (AID 2282959). Particulars: HepG2 Attagene cis-factorial RORE reporter, mRNA; actives raise or lower the signal. The method in brief:
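Fluorescence intensity of reporter-specific cDNA fragments, separated by capillary electrophoresis, gives the signal. Source: HepG2 liver cells transiently transfected with cis-element reporters and exposed 24 h; DMSO-normalized bidirectional fit.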

Assay [5] in a line: ATG_Sox_CIS: Attagene CIS-FACTORIAL HepG2 Assay for human SRY-box transcription factor (SOX) (AID 2282960). Particulars: HepG2 Attagene cis-factorial SOX reporter, mRNA; actives raise or lower the signal. The method in brief:
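After 24 h of chemical treatment, transfected HepG2 reporter cells are lysed for total RNA. Transcript levels come from RT-PCR with labelled primer extension and capillary electrophoresis, analysed bidirectionally versus DMSO.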

In assay [6] the target is Transcription factor Sp1 (Homo sapiens) (UniProt P08047). The experiment in a line: ATG_Sp1_CIS: Attagene CIS-FACTORIAL HepG2 Assay for human Specificity Protein 1 (Sp1) (AID 2282961). Particulars: HepG2 Sp1 cis-reporter transcription, actives raise or lower the signal. The method in brief:
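Sp1-driven reporter mRNA, read as capillary electrophoresis fluorescence after RT-PCR, in transiently transfected HepG2 cells dosed for 24 h; signal change in either direction relative to DMSO.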

Assay [7] is described as follows: ATG_SREBP_CIS: Attagene CIS-FACTORIAL HepG2 Assay for human Sterol Regulatory Element Binding (SREBP) (AID 2282962). The conditions noted are these: HepG2 Attagene cis-factorial SREBP reporter, mRNA; actives raise or lower the signal. Put shortly:
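Readout: fluorescent reporter-transcript peaks resolved by capillary electrophoresis after RT-PCR. Cells were human HepG2 carrying transfected cis-promoter reporter constructs, dosed for 24 h. Gain or loss of signal was fitted against DMSO controls.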

Assay [8] deals with Signal transducer and activator of transcription 3 (Homo sapiens) (UniProt P40763). The experiment in a line: ATG_STAT3_CIS: Attagene CIS-FACTORIAL HepG2 Assay for human Signal Transducer and Activator of Transcription 3 (STAT3) (AID 2282963). The conditions noted are these: HepG2, Attagene cis-factorial STAT3 reporter transcription; actives raise or lower the signal. The method in brief:
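Readout: fluorescent reporter mRNA fragments resolved by capillary electrophoresis. Setup: HepG2 transfected with MRTUs reporting endogenous transcription-factor activity, dosed 24 h. Gain or loss of signal fitted bidirectionally against DMSO control.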

Assay [9] in a line: ATG_TA_CIS: Attagene CIS-FACTORIAL HepG2 Assay for human TA Basal Promoter (AID 2282964). Particulars: HepG2 Attagene CIS-factorial TA basal promoter reporter; actives raise or lower the signal. The method in brief: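 Steps: transfect HepG2 with MRTUs; dose 24 h; isolate RNA, DNase-treat, reverse-transcribe; PCR and FAM-label reporter cDNA; digest with HpaI 2h at 37 C; run capillary electrophoresis. Activity fitted both directions against DMSO.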

Assay [10] in a line: ATG_TCF_b_cat_CIS: Attagene CIS-FACTORIAL HepG2 Assay for human T-Cell-Factor with beta-catenin (TCF/b-cat) (AID 2282965). Particulars: HepG2 TCF/beta-catenin cis-reporter transcription, actives raise or lower the signal. Put shortly: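 Cells of the HepG2 line carry transiently transfected reporter units whose promoters respond to endogenous factors. Twenty-four hours post-dosing, reporter mRNA induction is measured by fluorescent RT-PCR and capillary electrophoresis, with DMSO as baseline.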

The nature of assay [11]: ATG_TAL_CIS: Attagene CIS-FACTORIAL HepG2 Assay for human TAL Basal Promoter (AID 2282966).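 Note: background control endpoint measuring basal TAL promoter reporter mRNA not a specific factor.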 Particulars: HepG2 Attagene cis-factorial TAL promoter reporter; actives raise or lower the signal. The method in brief:
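After 24 hours of chemical exposure, transfected HepG2 cells yielded RNA that was converted to 6-FAM-labelled, HpaI-digested reporter fragments for capillary electrophoresis. Values derive from bidirectional fitting against DMSO controls.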

A short description of assay [12]: ATG_TGFb_CIS: Attagene CIS-FACTORIAL HepG2 Assay for human Transforming Growth Factor (TGF) (AID 2282967). Particulars: HepG2 Attagene CIS TGFb reporter, mRNA transcription; actives raise or lower the signal. The method in brief: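 Cells were dosed for 24 hours, after which total RNA was reverse-transcribed and reporter sequences amplified, labeled and sized by capillary electrophoresis. Activity was fitted in both directions against DMSO.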

Assay [13] in a line: ATG_VDRE_CIS: Attagene CIS-FACTORIAL HepG2 Assay for human Vitamin D Receptor Element (VDRE) (AID 2282968). The conditions noted are these: HepG2 VDRE cis-reporter transcription, actives raise or lower the signal. Put shortly: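 Transient MRTU transfection of HepG2, 24 h compound exposure. Readout: reporter transcripts via RT-PCR and capillary electrophoresis, fluorescence. Bidirectional fit vs DMSO.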

For assay [14], the target named is Nuclear receptor subfamily 1 group I member 3 (Homo sapiens) (UniProt Q14994). The experiment in a line: ATG_CAR_TRANS: Attagene TRANS-FACTORIAL HepG2 Assay for human Constitutive Androstane Receptor (CAR) (AID 2282969; active = hit-call score of the fitted dose curve at least 0.9, where 1 is the maximum;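 note: activators raise reporter mRNA above DMSO so AC50 marks induction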). The conditions noted are these: HepG2 Attagene TRANS-FACTORIAL CAR reporter. The method in brief: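 Transiently transfected HepG2, multiplex TRANS reporters (CAR-Gal4 chimera driving GAL4-UAS reporter). 24 h dosing. Readout: reporter transcript by RT-PCR + capillary electrophoresis, fluorescence intensity; positive direction vs DMSO.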

Assay [15] concerns the target X-box-binding protein 1 (Homo sapiens) (UniProt P17861). The experiment in a line: ATG_Xbp1_CIS: Attagene CIS-FACTORIAL HepG2 Assay for human X-box Binding Protein 1 (XBP1) (AID 2282972). Particulars: HepG2 XBP1 cis-element reporter, Attagene multiplex; actives raise or lower the signal. The method in brief: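 Read-out: fluorescent reporter mRNA fragments resolved by capillary electrophoresis after RT-PCR. Human HepG2 liver cells carried transfected cis-promoter reporter units and were exposed to chemicals for 24 hours. Gain or loss of signal fitted relative to DMSO baseline.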

Assay [16] is described as follows: ATG_M_19_TRANS: Attagene TRANS-FACTORIAL HepG2 Assay for M19 Transcription Factor (Internal Marker) (AID 2282974; active = hit-call score of the fitted dose curve at least 0.9, where 1 is the maximum). Particulars: HepG2 Attagene TRANS-FACTORIAL M19 internal marker reporter. The method in brief: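 Measured here: internal-marker reporter transcript from HepG2 cells transfected with MRTUs, harvested at 24 h. cDNA PCR products were 6-FAM labelled by primer extension, cut with HpaI for 2 h at 37 C, and resolved by CE.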

A short description of assay [17]: ATG_PBREM_CIS: Attagene CIS-FACTORIAL HepG2 Assay for human Phenobarbital-responsive Enhancer Module (PBREM) (AID 2282955). Particulars: HepG2 PBREM cis-reporter, Attagene multiplexed transcription; actives raise or lower the signal. The method in brief:
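After a 24 h incubation with test chemical, transfected HepG2 cells yield total RNA; reporter-specific RT-PCR products are fluorescently labelled, HpaI-digested and resolved by capillary electrophoresis against ROX size standards.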

The target in assay [18] is Steroid hormone receptor ERR1 (Homo sapiens) (UniProt P11474). The experiment in a line: ATG_ERRa_TRANS: Attagene TRANS-FACTORIAL HepG2 Assay for human Estrogen-Related Receptor alpha (ERRa) (AID 2282971; active = hit-call score of the fitted dose curve at least 0.9, where 1 is the maximum). Particulars: HepG2 Attagene TRANS reporter, ERRa transactivation. The method in brief:
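Reporter transcript induction was quantified by RT-PCR and capillary electrophoresis of FAM-labelled, HpaI-cut products after 24 h treatment of HepG2 cells carrying transiently transfected GAL4-UAS reporter units and an exogenous ERRa-Gal4 fusion; activity scored as increase over DMSO.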

Assay [19] addresses Estrogen receptor (Homo sapiens) (UniProt P03372). The experiment in a line: ATG_ERa_TRANS: Attagene TRANS-FACTORIAL HepG2 Assay for human Estrogen Receptor alpha (ERa) (AID 2282970; active = hit-call score of the fitted dose curve at least 0.9, where 1 is the maximum). The conditions noted are these: HepG2 Attagene TRANS ERa GAL4 reporter, mRNA. Put shortly:
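Liver-derived HepG2 cells expressing chimeric nuclear receptor-Gal4 proteins from transient transfection were exposed for 24 hours. Gain of reporter mRNA signal versus DMSO, read by capillary electrophoresis of FAM-labelled PCR products, was recorded.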

Sequence of Signal transducer and activator of transcription 3 (Homo sapiens) (P40763 whole entry, looked up, the tested form may be a part): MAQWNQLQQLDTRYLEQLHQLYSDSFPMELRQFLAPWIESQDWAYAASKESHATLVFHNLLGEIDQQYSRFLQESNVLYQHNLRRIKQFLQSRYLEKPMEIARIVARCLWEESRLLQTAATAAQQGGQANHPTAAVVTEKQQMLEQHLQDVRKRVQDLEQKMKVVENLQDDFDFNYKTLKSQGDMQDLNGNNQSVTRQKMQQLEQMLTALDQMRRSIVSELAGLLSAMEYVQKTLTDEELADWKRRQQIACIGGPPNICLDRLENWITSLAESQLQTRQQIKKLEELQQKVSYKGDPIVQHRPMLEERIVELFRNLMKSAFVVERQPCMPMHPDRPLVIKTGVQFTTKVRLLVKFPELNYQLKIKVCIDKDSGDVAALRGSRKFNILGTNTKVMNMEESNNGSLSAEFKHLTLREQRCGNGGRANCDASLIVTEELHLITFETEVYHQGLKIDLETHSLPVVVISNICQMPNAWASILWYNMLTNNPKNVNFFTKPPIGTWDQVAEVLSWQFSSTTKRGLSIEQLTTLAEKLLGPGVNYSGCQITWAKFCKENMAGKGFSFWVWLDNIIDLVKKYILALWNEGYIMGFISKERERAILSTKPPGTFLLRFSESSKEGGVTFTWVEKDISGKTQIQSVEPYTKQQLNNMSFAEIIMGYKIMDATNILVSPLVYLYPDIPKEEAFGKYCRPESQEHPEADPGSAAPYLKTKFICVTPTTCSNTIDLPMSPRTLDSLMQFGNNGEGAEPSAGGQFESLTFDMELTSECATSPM
Sequence of Paired box protein Pax-6 (Homo sapiens) (P26367 whole entry, looked up): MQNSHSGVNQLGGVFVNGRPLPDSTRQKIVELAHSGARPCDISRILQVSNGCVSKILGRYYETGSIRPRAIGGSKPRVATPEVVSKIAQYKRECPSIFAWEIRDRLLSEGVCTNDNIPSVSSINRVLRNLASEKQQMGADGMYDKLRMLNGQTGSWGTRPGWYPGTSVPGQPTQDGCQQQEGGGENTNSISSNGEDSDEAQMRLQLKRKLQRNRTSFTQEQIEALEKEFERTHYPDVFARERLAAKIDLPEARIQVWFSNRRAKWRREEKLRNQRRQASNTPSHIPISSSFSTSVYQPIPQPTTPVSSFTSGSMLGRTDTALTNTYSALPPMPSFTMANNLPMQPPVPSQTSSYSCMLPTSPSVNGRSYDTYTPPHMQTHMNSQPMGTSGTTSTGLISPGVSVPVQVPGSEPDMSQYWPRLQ
Sequence of X-box-binding protein 1 (Homo sapiens) (P17861 whole entry, looked up, the tested form may be a part): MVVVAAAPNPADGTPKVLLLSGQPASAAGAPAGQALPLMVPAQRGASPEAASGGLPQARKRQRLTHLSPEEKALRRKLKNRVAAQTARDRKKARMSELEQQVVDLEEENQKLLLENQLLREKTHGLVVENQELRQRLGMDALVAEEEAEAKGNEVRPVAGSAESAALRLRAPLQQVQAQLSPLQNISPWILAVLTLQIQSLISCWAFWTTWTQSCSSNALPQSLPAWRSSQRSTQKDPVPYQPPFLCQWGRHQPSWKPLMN
Sequence of Transcription factor Sp1 (Homo sapiens) (P08047 whole entry, looked up): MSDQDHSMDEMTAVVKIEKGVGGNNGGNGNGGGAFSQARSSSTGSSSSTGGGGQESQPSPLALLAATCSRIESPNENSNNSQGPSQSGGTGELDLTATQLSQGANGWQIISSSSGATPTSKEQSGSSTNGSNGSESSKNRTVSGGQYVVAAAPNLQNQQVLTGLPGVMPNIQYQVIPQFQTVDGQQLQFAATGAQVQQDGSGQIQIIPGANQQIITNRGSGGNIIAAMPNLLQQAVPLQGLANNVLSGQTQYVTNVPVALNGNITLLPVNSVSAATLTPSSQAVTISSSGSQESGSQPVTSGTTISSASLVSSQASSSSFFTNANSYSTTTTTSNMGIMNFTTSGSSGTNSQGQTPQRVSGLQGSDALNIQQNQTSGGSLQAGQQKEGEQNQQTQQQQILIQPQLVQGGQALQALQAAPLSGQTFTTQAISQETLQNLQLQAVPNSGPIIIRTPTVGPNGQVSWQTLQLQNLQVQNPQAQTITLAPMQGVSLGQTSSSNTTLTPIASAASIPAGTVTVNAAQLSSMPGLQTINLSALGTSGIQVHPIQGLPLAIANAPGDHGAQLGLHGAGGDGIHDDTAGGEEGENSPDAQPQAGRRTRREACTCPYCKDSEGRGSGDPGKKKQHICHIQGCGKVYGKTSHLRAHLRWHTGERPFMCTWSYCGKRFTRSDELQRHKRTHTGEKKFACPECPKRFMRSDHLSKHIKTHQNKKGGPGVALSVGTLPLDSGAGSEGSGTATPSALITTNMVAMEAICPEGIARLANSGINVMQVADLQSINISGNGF
Sequence of Nuclear receptor subfamily 1 group I member 3 (Homo sapiens) (Q14994 whole entry, looked up, the tested form may be a part): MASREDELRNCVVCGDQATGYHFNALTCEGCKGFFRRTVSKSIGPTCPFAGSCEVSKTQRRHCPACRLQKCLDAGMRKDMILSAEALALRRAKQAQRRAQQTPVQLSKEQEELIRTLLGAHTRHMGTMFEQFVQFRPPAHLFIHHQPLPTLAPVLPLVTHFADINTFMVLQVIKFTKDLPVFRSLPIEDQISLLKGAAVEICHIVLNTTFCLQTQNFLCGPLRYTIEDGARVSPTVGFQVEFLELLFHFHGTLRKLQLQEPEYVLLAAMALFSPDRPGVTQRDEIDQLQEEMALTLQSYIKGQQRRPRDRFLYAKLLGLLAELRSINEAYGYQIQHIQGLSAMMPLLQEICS
Sequence of Estrogen receptor (Homo sapiens) (P03372 whole entry, looked up, the tested form may be a part): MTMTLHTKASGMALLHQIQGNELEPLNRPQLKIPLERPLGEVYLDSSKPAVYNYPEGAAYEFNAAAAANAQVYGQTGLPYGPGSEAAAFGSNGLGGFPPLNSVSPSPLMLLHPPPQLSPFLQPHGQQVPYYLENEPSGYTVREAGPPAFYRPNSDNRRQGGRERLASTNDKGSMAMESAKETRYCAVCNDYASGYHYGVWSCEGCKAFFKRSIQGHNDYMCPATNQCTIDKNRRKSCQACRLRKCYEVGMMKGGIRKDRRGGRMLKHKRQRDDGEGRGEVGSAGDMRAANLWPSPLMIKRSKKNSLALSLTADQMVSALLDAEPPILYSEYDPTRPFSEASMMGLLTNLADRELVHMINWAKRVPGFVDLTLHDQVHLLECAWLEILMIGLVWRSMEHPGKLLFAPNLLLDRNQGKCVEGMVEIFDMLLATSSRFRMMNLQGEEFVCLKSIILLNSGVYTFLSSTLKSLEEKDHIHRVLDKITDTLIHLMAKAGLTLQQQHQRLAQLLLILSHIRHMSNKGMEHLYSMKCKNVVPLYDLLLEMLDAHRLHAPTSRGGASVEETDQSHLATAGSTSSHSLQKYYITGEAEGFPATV
Sequence of Steroid hormone receptor ERR1 (Homo sapiens) (P11474 whole entry, looked up, the tested form may be a part): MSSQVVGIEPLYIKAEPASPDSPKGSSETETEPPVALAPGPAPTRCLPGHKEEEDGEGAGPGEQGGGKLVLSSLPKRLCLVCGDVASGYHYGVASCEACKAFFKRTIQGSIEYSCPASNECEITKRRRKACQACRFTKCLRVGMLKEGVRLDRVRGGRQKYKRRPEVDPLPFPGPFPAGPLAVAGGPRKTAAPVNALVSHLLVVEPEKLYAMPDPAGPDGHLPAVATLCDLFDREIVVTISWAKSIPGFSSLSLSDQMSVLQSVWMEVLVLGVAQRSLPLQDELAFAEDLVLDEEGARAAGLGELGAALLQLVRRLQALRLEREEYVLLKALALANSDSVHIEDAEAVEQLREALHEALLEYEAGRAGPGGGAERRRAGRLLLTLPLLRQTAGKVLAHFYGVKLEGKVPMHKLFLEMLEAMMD

For `CCN(CC)c1nc(C)cc(OP(=S)(OC)OC)n1`, the call in assay [1], in assay [5], in assay [6], in [7], in [8] and in [9] was inactive. Moreover, the result in assay [10], in [11], in [12], in assay [14] and in assay [16] was inactive. Moreover, the half-maximal activity concentration (AC50) – broadly, the concentration giving half of the maximal activity seen – in [2] is 3.38 µM (active); in assay [3] it was 34.1 µM (active); in [4] it was 20 µM (active); in assay [13] it was 25.4 µM (active); in assay [15], 50 µM (active).
Consider `CC(C)Oc1cccc(NC(=O)c2ccccc2C(F)(F)F)c1`, for which the outcome in assay [17], in assay [1], in assay [5], in [6], in assay [8] and in assay [9] was inactive. Also, the result in assay [10], in [11], in assay [12], in assay [18], in assay [15] and in assay [16] was inactive. Besides, the half-maximal activity concentration (AC50) in assay [2] is 4.22 µM (active); in assay [3], 21.3 µM (active); in assay [4], 33.6 µM (active); in assay [13], 17.6 µM (active).
Take `CS(=O)(=O)c1ccc(C(=O)C2C(=O)CCCC2=O)c([N+](=O)[O-])c1`: the result in assay [17], in [1], in assay [2], in [3], in assay [4] and in assay [5] was inactive. Moreover, the compound was called inactive in assay [6], in [7], in assay [8], in [9], in assay [10] and in assay [11]. Also, the compound was classed as inactive in [12], in assay [13] and in assay [15].
Regarding `Cc1cnc(C2=NC(C)(C(C)C)C(=O)N2)c(C(=O)O)c1` (stereo not drawn), the result in [1], in assay [3], in assay [4], in assay [5], in [6] and in assay [7] was inactive. For the same compound, the call in assay [8], in assay [9], in assay [10], in assay [11], in assay [12] and in assay [19] was inactive. Also, the compound was classed as inactive in [15] and in [16]. Besides, the half-maximal activity concentration (AC50) in assay [2] is 24.8 µM (active); in assay [13], 50 µM (active).
